In the OligoGym collection one finds sensor-assay potency score (higher = more potent) data, which are given here for 17 sequences.
Further: reference of the scale not given here.

The first assay addresses KLHL20. Put plainly: pooled miR-30 sensor sort-seq; sequence = guide strand. Conditions: shRNA.
For the sequence TTTGTCTATGAATACAATGAGG, the sensor-assay potency score (higher = more potent) is -1.57. Still for that read-out and setting: with TTGTTTGTATAAAAGAACCAAG the figure was -1.24.

TACATTTTGCATACCTACCTTT returned a sensor-assay potency score (higher = more potent) of -0.113. Still for that read-out and setting: the figure for TCTCCTGTAAACATAGCTCGGA is -0.114; for TTCTTCATCACTTTTGATGAGG it is -0.804.

The sequence TTGAAAATTATTGTGCATCTTG showed a sensor-assay potency score (higher = more potent) of -0.295. Still for that read-out and setting: the figure for TATGTTGGGTGAACTTGTCTGC is 0.299; for TACAGCATAGATCATGTCCTGA it is 0.298.

Consider TAATTGAGGACGTCTTTCCTGA, for which the sensor-assay potency score (higher = more potent) was found to be 0.0524. The same measure, in the same setting: the figure for TCATCTACCAAGTCTCTGCATT is -0.755. Same read-out and setting: with TTGAACACTTGTTCTTCACTGC the figure was 0.569; with TTGTTCTTCACTGCGAACGTTT, -0.688.

The next assay addresses KLHL24. The assay is described as above. Conditions: shRNA.
TTTACCATTACACACAGACATA returned a sensor-assay potency score (higher = more potent) of -1.69. On the same count and under the same terms, the figure for TATGAATAGTCACACAGCCATG is -1.71; for TATCAGAACAAGTATTATCATC it is -1.27.

In turn, TATTTTTCTATCTCCTACCTAA came in with a sensor-assay potency score (higher = more potent) of 0.015. On the same count and under the same terms, with AAACTTTTCGCTTAGTTGCTGG the figure was -0.446.
